Data as given in PubChem BioAssay (NCATS).
Where “and” joins values, the source holds several entries; their conditions need not be identical. Identical values can stand only once. Results filed as inconclusive are left out. Calls of active or inactive are those of the source. Unless noted, the call rests on the fitted dose curve; in most records, active means well fitted curve in the direction sought with a large enough effect; inconclusive means small, poorly fitted or top-dose-only effect, or another doubt; inactive means no such curve, though single readings can be large; an effect the other way counts as inactive or inconclusive.

Assays:
PA-1 = experiment: Primary qHTS to identify gynecologic anti-cancer compounds using libraries of approved drugs and bioactive compounds (AID 1345084); details: Gynecologic cancer cell panel viability, ATPlite luminescence, 48 h; series mostly up to 57.5 µM; further: on the % scale 0 is the no-effect control and ±100 the full control effect; nearly all actives have a fitted effect of over 55% in size
Summary of the method: (§1)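 48 h compound exposure at 37 C, 5% CO2; five-point qHTS. ATPlite luminescence readout of cell ATP.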

SKOV3 = experiment: as above; details: Gynecologic cancer cell panel viability, ATPlite luminescence, 48 h; series mostly up to 57.5 µM
Summary of the method: as §1

Tov-21-G = experiment: as above; details: Gynecologic cancer cell panel viability, ATPlite luminescence, 48 h; series mostly up to 57.5 µM
Summary of the method: as §1

Tov112D = experiment: as above; details: Gynecologic cancer cell panel viability, ATPlite luminescence, 48 h; series mostly up to 57.5 µM
Summary of the method: as §1

[1] = Drug repurposing screens with cells derived from glioblastoma tumor samples (AID 1345199); details: GBM patient neurospheres viability, ATP luminescence, 48 h; further: nearly all actives have a fitted effect of over 40% in size; further: potency means the concentration at half of the fitted maximal effect; on activity, negative = cell killing: on the % scale 0 is the no-effect control and ±100 the full control effect
Summary of the method: (§2)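 Four patient lines of CD133+ GBM neurospheres were screened at several concentrations; hits were retested in those lines plus three slower-growing GBM lines, using 48-hour treatment and ATP-based viability.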

astro = experiment: as above; details: viability, ATP luminescence, 48 h; series mostly up to 45.9 µM
Summary of the method: as §2

[2] = biological target: Nuclear receptor subfamily 1 group I member 2 (Rattus norvegicus) (UniProt Q9R1A7); experiment: qHTS assay for small molecule activators of the rat pregnane X receptor (rPXR) signaling pathway (AID 651751; call rule not given here; further: 0% is about no effect); details: rPXR reporter cells, luciferase (One-Glo), 24 h
[3] = at 45.9 µM (top of the series), tumour line B
[4] = at 45.9 µM (top of the series), tumour line D
[5] = at 46 µM (top of the series), tumour line A
[6] = at 91.6 µM (top of the series), tumour line B
[7] = at 91.6 µM (top of the series), tumour line D

Sequence of Nuclear receptor subfamily 1 group I member 2 (Rattus norvegicus) (Q9R1A7 whole entry, looked up): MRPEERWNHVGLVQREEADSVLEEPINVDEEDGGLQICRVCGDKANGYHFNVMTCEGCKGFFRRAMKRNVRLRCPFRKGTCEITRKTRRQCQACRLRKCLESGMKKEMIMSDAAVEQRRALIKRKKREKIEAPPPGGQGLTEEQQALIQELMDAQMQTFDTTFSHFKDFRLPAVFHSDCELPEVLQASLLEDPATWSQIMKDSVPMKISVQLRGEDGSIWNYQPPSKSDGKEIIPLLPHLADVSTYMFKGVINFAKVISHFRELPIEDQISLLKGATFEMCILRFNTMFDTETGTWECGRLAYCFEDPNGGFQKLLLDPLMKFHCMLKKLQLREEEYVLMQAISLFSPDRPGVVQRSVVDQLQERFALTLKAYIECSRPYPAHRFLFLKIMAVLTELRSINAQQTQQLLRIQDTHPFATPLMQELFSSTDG

CCN(CC)C(C)C(=O)c1ccccc1 (stereo not given)
inactive: Potency (PA-1) | Potency (SKOV3) | Potency (Tov-21-G) | Potency (Tov112D) | activity, negative = cell killing [1, 3] -5.61% | activity, negative = cell killing [1, 4] -24.9% | activity, negative = cell killing [1, 5] -22.4% | Potency (astro)

NCc1cccnc1
inactive: Potency (PA-1) | Potency (SKOV3) | Potency (Tov-21-G) | Potency (Tov112D) | activity, negative = cell killing [1, 3] -7.53% | activity, negative = cell killing [1, 4] -1.09% | activity, negative = cell killing [1, 5] -28.1% | Potency (astro)

COC(=O)C1=CCCN(C)C1
inactive: Potency (PA-1) | Potency (SKOV3) | Potency (Tov-21-G) | Potency (Tov112D) | activity, negative = cell killing [1, 3] -5.77% | activity, negative = cell killing [1, 4] -12.9% | activity, negative = cell killing [1, 5] -22.4% | Potency (astro)

CN1C[C@@H](NS(=O)(=O)N(C)C)C[C@@H]2c3cccc4c3c(cn4C)C[C@H]21
inactive: Potency (PA-1) | Potency (SKOV3) | Potency (Tov-21-G) | Potency (Tov112D) | activity, negative = cell killing [1, 3] -15.4% | activity, negative = cell killing [1, 4] -25.6%
active: Potency ([1]; tumour line A) 10 µM

ClC1=C(Cl)C2(Cl)C(CBr)CC1(Cl)C2(Cl)Cl (stereo not given)
inactive: Potency (PA-1) | Potency (SKOV3) | Potency (Tov-21-G) | Potency (Tov112D) | Potency (astro)

O=C(CCCN1CCC(n2c(=O)[nH]c3ccccc32)CC1)c1ccc(F)cc1
active: Potency ([1]; tumour line A) 5.62 µM
inactive: Potency (PA-1) | Potency (SKOV3) | Potency (Tov-21-G) | Potency (Tov112D) | activity, negative = cell killing ([1]; at 21.2 µM (top of the series), tumour line B) -8.66% | Potency (astro)

CC1N=C(N)OC1c1ccccc1 (stereo not given)
active: Potency ([1]; tumour line A) 50.1 µM
inactive: Potency (PA-1) | Potency (Tov-21-G) | Potency (Tov112D) | activity, negative = cell killing [1, 6] -8.97% | activity, negative = cell killing [1, 7] -16.1%

Clc1ccc(CSC(Cn2ccnc2)c2ccc(Cl)cc2Cl)cc1 (stereo not given)
inactive: Potency (PA-1) | Potency (Tov-21-G) | Potency (Tov112D)
active: Potency ([1]; tumour line A) 2.24 µM

CN(C)CCc1c[nH]c2ccc(O)cc12
inactive: Potency (PA-1) | Potency (SKOV3) | Potency (Tov-21-G) | Potency (Tov112D) | activity, negative = cell killing [1, 6] -5.09% | activity, negative = cell killing [1, 7] -23.3% | Potency (astro)

CNC(=O)Oc1cccc2ccccc12
active: Potency ([1]; tumour line A) 35.5 µM
inactive: Potency (PA-1) | Potency (SKOV3) | Potency (Tov-21-G) | Potency (Tov112D) | max response [2] 5.05% and 2.44%

O=C(O)c1nn(Cc2ccc(Cl)cc2Cl)c2ccccc12
inactive: Potency (PA-1) | Potency (SKOV3) | Potency (Tov-21-G) | Potency (Tov112D) | activity, negative = cell killing [1, 3] -14.7% | activity, negative = cell killing [1, 5] -31.3% | Potency (astro)

CN1CCc2cc(Cl)c(O)cc2[C@H]2c3ccccc3CC[C@@H]21
active: Potency ([1]; tumour line A) 11.2 µM
inactive: Potency (PA-1) | Potency (SKOV3) | Potency (Tov-21-G) | Potency (Tov112D) | activity, negative = cell killing [1, 3] -22.7% | Potency (astro)
